Out of some 410,000 compounds screened, about 7,200 (1.8%) were called active. Entries that show only a call come without a potency. Roughly 7% stayed inconclusive and do not appear here. Only a selection was taken, and actives are over-represented in it overall. Values without a mark were called inactive. Calls come from the whole dose curve; as a rule, active = well fitted activation curve with a large enough effect; inconclusive = small, poorly fitted or top-dose-only effect, or another doubt; inactive = no such curve, though single readings can be large or run the other way.
Test: qHTS of TDP-43 Inhibitors; note: nearly all actives have a fitted effect of over 50% in size
Conditions: TDP-43 expressing yeast growth rescue, BacTiter-Glo, 24 h; series mostly up to 46.1 µM
Outline: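 Yeast cells expressing TDP-43 under galactose induction are exposed to compounds for 24 hr at 30 deg C. BacTiter-Glo luminescence measures growth, so protective compounds score as activators.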
Potency is the fitted concentration of half-maximal effect.

| Compound | Potency | growth rescue (activation) |
| --- | --- | --- |
| Cc1ccc(C(=O)Nc2nnc(C3=COCCO3)o2)cc1C | inactive | – |
| NNC(=O)c1ccc(COCC(F)(F)C(F)F)cc1 | inactive | – |
| CCN(CC)C(=O)CSc1ncnc2c1cnn2-c1ccccc1 | 15.8 µM (active) | – |
| CCOc1ccc(N(Cc2ccccc2)C(=O)c2nc(SCC)ncc2Cl)cc1 | inactive | – |
| Cc1ccc(Cn2c(=O)n(CCCC(=O)NCc3ccccc3Cl)c(=O)c3ccccc32)cc1 | inactive | – |
| CCOc1ccc(NC(=O)CN(Cc2ccccc2)S(=O)(=O)c2ccc(Cl)cc2)cc1 | inactive | – |
| COc1ccc2c(c1)c(N1CCCC1=O)c(C(=O)Nc1ccccc1C(F)(F)F)n2C | inactive | – |
| COc1ccc(C(=O)NC(=S)NNC(=O)CCc2ccccc2)cc1 | 17.8 µM (active) | – |
| Cc1ccc(C)c(NC(=O)Cn2ccn(-c3ccc(F)cc3)c(=O)c2=O)c1 | inactive | – |
| NC(=O)c1sc2nc3c(c(-c4ccccc4)c2c1N)CCC3 | 28.2 µM (active) | – |
| O=C(NCC1CCCO1)c1cc2c([nH]c3ccccc32)c(-c2ccc(F)cc2)n1 (stereo not given) | inactive | – |
| Cc1ccc(-n2ncc3c(Nc4cccc(C(=O)O)c4)ncnc32)cc1 | inactive | – |
| O=C(Nc1ccc(Br)cc1)c1cc2nc(-c3ccccc3)cc(-c3ccccc3)n2n1 | inactive | – |
| COc1ccc(Cn2ccnc2SCC(=O)NCc2ccco2)cc1 | inactive | – |
| CC1CCN(S(=O)(=O)c2ccc3c(ccn3CCC(=O)NCc3ccc(N(C)C)cc3)c2)CC1 | inactive | – |
| CC1(c2nnc(-c3ccncc3)o2)CC(c2cccnc2)=NO1 (stereo not given) | inactive | – |
| COCCNc1ncnc2c1c(-c1ccccc1)cn2-c1ccc(C)c(Cl)c1 | 12.6 µM (active) | – |
| Cn1c(=O)c2[nH]c(NCC3CCCO3)nc2n(-c2ccccc2)c1=O (stereo not given) | inactive | – |
| CCOC(=O)N1CCN(c2cc(C)c([N+](=O)[O-])cc2F)CC1 | inactive | – |
| Cc1ccc(S(=O)(=O)N2CCCc3cc(NS(=O)(=O)c4cc(C)ccc4C)ccc32)cc1 | – | 0% [at 9.22 µM] |

| Compound | Potency | growth rescue (activation) |
| --- | --- | --- |
| CCC(C)NC(=O)c1cc(Cl)ccc1OC (stereo not given) | inactive | – |
| O=C(Nc1ccccc1C(F)(F)F)c1cc(-c2ccc(O)cc2)on1 | 12.6 µM (active) | – |
| CC1CC(C)(C)NC(=S)N1CCC(=O)N1CCN(Cc2ccccc2)CC1 (stereo not given) | inactive | – |
| Cc1ccc(C2C=C(c3ccc(Cl)cc3)Nc3nc(NC(=O)CCC(=O)O)nn32)cc1 (stereo not given) | inactive | – |
| COc1ccc(Nc2ncc(C(=O)N3CCN(c4ccccc4OC)CC3)c3ccccc23)cc1 | inactive | – |
| CCOc1ccc(OCCSc2nc3ccccc3n2CC(=O)O)cc1 | inactive | – |
| Cc1csc(NC(=O)CSc2nnc(-c3cccnc3)o2)n1 | inactive | – |
| O=C(c1ccc(C(F)(F)F)cc1)N1CCC(c2nc(-c3ccc(S(=O)(=O)N4CCCC4)cc3)no2)CC1 | inactive | – |
| CCCOc1ccc(C(=O)Nc2ccc3oc(-c4cccc(Cl)c4Cl)nc3c2)cc1 | inactive | – |
| Cc1ccc(Cl)cc1NC(=O)NC1COc2ccccc2C1 (stereo not given) | inactive | – |
| COc1ccc(C2(Nc3cccc(F)c3)C(=O)c3ccccc3C2=O)cc1 | inactive | – |
| O=C1CC(c2ccc(F)cc2F)c2cc3c(cc2N1)OCO3 (stereo not given) | inactive | – |
| COc1ccc(-c2cc3c(c4c2ccn4C)C2CCC3C2)cn1 (stereo not given) | 20 µM (active) | – |
| O=C(Nc1nnc(-c2ccc(Cl)cc2)o1)c1ccccc1Br | 7.08 µM (active) | – |
| COC(=O)c1cnc(N2CCN(c3ccccc3OC)CC2)c2ccccc12 | inactive | – |
| COc1ccccc1-c1cc(C(F)(F)F)nc(S(=O)(=O)CCCC(=O)Nc2cc(C)ccc2O)n1 | inactive | – |
| Cc1nc2ccccn2c(=O)c1NC(=O)c1c(F)cccc1F | inactive | – |
| N/C(=N\OC(=O)CCc1ccccc1)c1cccnc1 | inactive | – |
| COc1cccc(N2C(=O)CC(N3CCc4ccccc4C3)C2=O)c1 (stereo not given) | 17.8 µM (active) | – |
| Cn1nc(-c2ccc(Cl)cc2)c2cc(C(=O)NCc3ccco3)sc21 | inactive | – |

| Compound | Potency | growth rescue (activation) |
| --- | --- | --- |
| O=C(O)C1CC(=O)N(Cc2cccnc2)C1 (stereo not given) | inactive | – |
| O=C(O)C1CCN(c2ccc([N+](=O)[O-])cc2[N+](=O)[O-])CC1 | inactive | – |
| Cc1nc2nc(SCC(=O)N(Cc3ccccc3)C(C)C)nn2c(C)c1Cc1ccccc1Cl | inactive | – |
| Cc1ccc2oc(=O)c3cnn(CC(=O)N4CCN(c5cccc(Cl)c5)CC4)c3c2c1 | inactive | – |
| Cc1ccccc1NC(=O)CN1C(=O)C(C)(C)c2ccccc21 | inactive | – |
| CCc1ccccc1OCCSc1nc(-c2cccs2)nc2cc(=O)[nH]n12 | inactive | – |
| COc1cccc(C2=CC(=O)C[C@H](c3ccc(OC)c(OC)c3)C2)c1 | 15.8 µM (active) | – |
| O=S(=O)(c1ccc(Br)cc1)c1nnn2c1nc(N1CCOCC1)c1sccc12 | inactive | – |
| Cn1cc(S(=O)(=O)Nc2ccc(Cl)cc2Cl)c(=O)n(C)c1=O | inactive | – |
| CC1=C(C(=O)Nc2ccccc2Cl)C(c2cccs2)n2ncnc2N1 (stereo not given) | inactive | – |
| CCOc1ccc(-c2ccc(SCC(=O)N3CCOCC3)nn2)cc1 | inactive | – |
| O=C(CSc1ccc(-c2ccc(-n3cccn3)cc2)nn1)Nc1ccc([N+](=O)[O-])cc1 | inactive | – |
| CCN(CCCNC(=O)Cn1ncc2c3ccccc3n(C)c2c1=O)Cc1ccccc1 | inactive | – |
| COc1ccc(NC(=O)C2Cc3c(-c4cccc(NC(C)=O)c4)ccnc3O2)cc1OC (stereo not given) | inactive | – |
| COc1ccccc1Nc1cc(C(=O)NCCCN(C)C2CCCCC2)c2ccccc2n1 | inactive | – |
| CCCCCc1ccc(-c2ccc(OCC)cc2)nc1 | 12.6 µM (active) | – |
| COc1ccccc1NC(=O)C1=C(C)Nc2nc(SCC(=O)c3ccc(C)cc3)nn2C1c1ccccc1C (stereo not given) | inactive | – |
| CCc1ccc(NC(=O)c2nn(-c3ccc(C)cc3)c(=O)n(C)c2=O)cc1 | – | 19% [at 9.22 µM] |
| COc1ccc(-c2noc(CSc3nc4ccc(C)cc4[nH]3)n2)cc1 | inactive | – |
| COc1ccccc1N1CCN(Cc2ccc(OC)c3ccccc23)CC1 | inactive | – |

Reference: PubChem BioAssay AID652104 (National Center for Advancing Translational Sciences (NCATS), 2013)
